Bioassay records: PubChem, The Scripps Research Institute Molecular Screening Center
This is a sample that favours compounds with a hit; in the whole collection about 2.4% have one here.
CHRM1 PAM = human M1 muscarinic receptor positive allosteric modulators, primary screen, CHO-K1 cells, Fluo-8 calcium fluorescence, 1536-well; 360,000 compounds, 0.088% hits; Muscarinic acetylcholine receptor M1 (Homo sapiens), P11229; AID 588819, 2011; activation, % at 3 µM; CHO-K1 hM1, ACh EC20; 0% = ACh EC20, 100% = maximal ACh; in the data active = activation above about 19%, passing the limit was not always enough
Target sequence (P11229 whole entry, looked up): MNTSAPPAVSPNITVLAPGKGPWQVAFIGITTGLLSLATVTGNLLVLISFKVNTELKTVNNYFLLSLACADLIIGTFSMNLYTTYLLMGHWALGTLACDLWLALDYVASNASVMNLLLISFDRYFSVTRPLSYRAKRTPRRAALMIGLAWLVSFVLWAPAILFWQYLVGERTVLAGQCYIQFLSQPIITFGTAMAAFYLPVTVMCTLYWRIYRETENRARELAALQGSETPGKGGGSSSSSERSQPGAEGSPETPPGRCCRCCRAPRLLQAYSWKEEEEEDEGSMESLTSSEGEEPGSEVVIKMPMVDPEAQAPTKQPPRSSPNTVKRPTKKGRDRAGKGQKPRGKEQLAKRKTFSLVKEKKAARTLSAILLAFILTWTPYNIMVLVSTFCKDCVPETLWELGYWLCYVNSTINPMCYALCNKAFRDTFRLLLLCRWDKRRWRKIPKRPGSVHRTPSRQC
M1 ag = human M1 muscarinic receptor agonists, primary screen, Fluo-8 calcium fluorescence, CHO-K1 cells, HTS; activation, % at 3 µM; 360,000 compounds, 0.33% hits; CHO-K1 hM1, agonist mode; 0% DMSO, 100% acetylcholine EC100; Muscarinic acetylcholine receptor M1 (Homo sapiens), P11229;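 active = activation above the run's mean compound activation plus 3 SD, cut at about 16% in these data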;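 note: peak over basal fluorescence ratio within a 140 s kinetic read after compound addition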
M1 PAM parental = nonselective calcium activators in parental CHO-K1 cells, primary screen, counter-screen for M1 PAM project, cell-based, Fluo-8 calcium fluorescence, full deck, 1536-well; ATP EC20; 0% at ATP EC20, 100% at ATP max; activation, % at 3 µM; 360,000 compounds, 0.02% hits; AID 602247, 2012;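 active = activation above the run cutoff, the mean activation of all test compounds plus 3 SD, cut at about 40% in these data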;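 note: peak over basal fluorescence ratio in a 140 s read after ATP addition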
CHO-K1 Ca antag = nonselective inhibitor or artifact in parental CHO-K1 cells. ATP-induced calcium, Fluo-8 fluorescence. inhibition, % at 3 µM. 360,000 compounds, 0.6% hits;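 active = inhibition above a per-plate cutoff, the plate's mean sample inhibition plus 3 SD, cut at about 24% in these data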;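 note: 0% = DMSO plus EC80 ATP and 100% = DMSO alone without ATP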
M1 antag = human M1 muscarinic receptor antagonists, primary screen, CHO-K1 cells, Fluo-8 calcium fluorescence, 1536-well. 360,000 compounds, 1.3% hits. Muscarinic acetylcholine receptor M1 (Homo sapiens), P11229. inhibition, % at 3 µM. CHO-K1 hM1, ACh EC80 antagonist. AID 588852, 2011;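 active = percent inhibition above its own plate's cutoff, namely the mean of that plate's compound wells plus 3 SD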;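 note: peak over basal fluorescence ratio during 140 s after agonist addition; 0% = ACh EC80 plus DMSO and 100% = DMSO alone without agonist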
M1 ag parental = counter-screen for M1 agonists: effect in parental CHO-K1 cells; Fluo-8 calcium fluorescence; scaled to maximal ATP response, vehicle zero; activation, % at 3 µM; 360,000 compounds, 0.48% hits; in the data active = activation above about 15%;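 note: untransfected CHO-K1 host cells lacking M1 receptor as counterscreen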
* = called active by the depositor.

SMILES | CHRM1 PAM | M1 ag | M1 PAM parental | CHO-K1 Ca antag | M1 antag | M1 ag parental
Cc1nn(-c2ccccc2)c(Cl)c1/C=N/O | -1 | -7 | 5 | 10 | 7 | 0
Cc1nnc(NC(=O)CSc2nnc(CC(=O)Nc3ccccc3F)n2C)s1 | 14 | -2 | 8 | -1 | -12 | 1
COc1ccc(Cc2nnc(SCc3nc4ccccc4c(=O)[nH]3)n2C)cc1 | 0 | 2 | 8 | -19 | 1 | 0
O=C(NCCCc1ccccc1)C1CCN(c2nnc(-n3cccc3)s2)CC1 | -1 | -8 | 5 | 6 | -3 | 0
CC(=O)c1cccc(N=c2scc(-c3ccc(S(=O)(=O)N4CCOCC4)cc3)n2CCO)c1 | -18 | -2 | -6 | 32* | 31 | 10
Cc1ccc(-n2ncc3c(SCC(N)=O)ncnc32)cc1C | 9 | 2 | -6 | 0 | 8 | 1
Cc1ccc(-c2cnc(C(O)c3cc(F)cc(Cl)c3)[nH]2)cc1 (configuration not stated) | 9 | 4 | 11 | -1 | -8 | 1
COc1ccc(/C=N/NC(=O)c2nnn(-c3nonc3N)c2-c2cccc(OC)c2)cc1 | 4 | 38* | 29 | -16 | -8 | 9
Cc1sc2ncnc(Nc3ccccc3)c2c1C | -2 | -7 | -1 | -1 | -4 | -1
CC(C)Oc1ccc(C(=O)Nc2cccc(S(=O)(=O)N3CCCC3)c2)cc1 | -31 | -4 | -9 | -1 | 48* | 0
CN(C)CC/C=C1\c2cc(F)ccc2CSc2ccccc21 | -26 | -11 | 24 | -4 | 99* | 9
Clc1ccc2c(NCc3ccccc3)ccnc2c1 | -9 | -5 | -1 | 5 | -1 | 17*
CN1C(=O)c2cccc3c(S(N)(=O)=O)ccc1c23 | 6 | 4 | 13 | 0 | 0 | 16*
CCOC(=O)c1[nH]c(C)c(/C(O)=C2\C(=O)C(=O)N(CCCN(CC)CC)C2c2cccnc2)c1C (configuration not stated) | 5 | -6 | 10 | -5 | -11 | 1
CCOC(=O)c1[nH]ncc1CN1CCc2ccc(NC(=O)C3CCCO3)cc2C1 (configuration not stated) | 9 | -5 | 0 | -5 | -10 | 1
CCc1nn2cc(C(=O)c3cc(Cl)ccc3O)cnc2c1-c1ccc(F)cc1 | -7 | -6 | 15 | -11 | 43* | 1
CC(C)c1c(O)ccc2c1CC[C@H]1C(C)(C)CCC[C@]21C | -2 | -2 | -11 | 26* | -21 | -1
Nc1nc(SCC(=O)O)[nH]c(=O)c1NC(=O)c1ccccc1F | -1 | -5 | 2 | 4 | 7 | 1
CCOC(=O)c1cc(C#N)c(SC)nc1C | 9 | -3 | 21 | -14 | -13 | 1
C/C(=N\O)c1sc(-c2ccccc2)nc1C | 3 | -9 | 2 | 5 | 3 | 20*
CCn1c(COc2ccccc2C)nnc1SCC(=O)Nc1cc(C)on1 | 12 | 5 | 12 | -18 | -10 | 0
Cc1cc(OCC(=O)Nc2ccc(CN3CCCCC3)cc2)ccc1Cl | -31 | -4 | 11 | 0 | 50* | 13
O=C(CN1CCCC1)NC(c1ccccc1)c1ccccc1 | -26 | -8 | -13 | 10 | 69* | 0
COc1cccc(CC2(CO)CCCN(Cc3cc(F)ccc3-n3cccn3)C2)c1 (configuration not stated) | 1 | -14 | 12 | 2 | -11 | 0
COc1cc(O)c2c(=O)c(-c3ccc(O[C@@H]4O[C@H](CO)[C@@H](O)[C@H](O)[C@H]4O)cc3)coc2c1 | 6 | -2 | 3 | -2 | 1 | 0
SMILES | CHRM1 PAM | M1 ag | M1 PAM parental | CHO-K1 Ca antag | M1 antag | M1 ag parental
COc1ccc(C(CC(=O)c2ccc3c(c2)OCO3)C(=O)O)cc1OC (configuration not stated) | 7 | -2 | -3 | 9 | -10 | 0
COC(=O)c1cc(NC(=O)Cc2ccccc2[N+](=O)[O-])cc(C(=O)OC)c1 | -1 | 4 | 2 | 3 | 3 | 15*
CCCNC(=O)c1ccccc1C(=O)NCCC | -3 | -1 | 18 | -9 | -8 | 1
CC1CN(C(=O)c2ccc(S(=O)(=O)Nc3cccc(C(F)(F)F)c3)cc2)CC(C)O1 (configuration not stated) | -5 | 25* | -9 | 0 | 10 | 21*
CCC(CC)C(=O)Nc1cccc(C(=O)Nc2ccc(OC)cc2[N+](=O)[O-])c1 | -4 | 23* | 12 | -5 | 19 | 2
CCCCn1nnnc1C(CC)N1CCN(C/C=C/c2ccccc2)CC1 (configuration not stated) | 8 | -5 | -11 | 10 | -28 | 2
COc1ccc(S(=O)(=O)N(C)c2ccc(C(=O)N3CCC(C(N)=O)CC3)cc2)cc1OC | -10 | -3 | -11 | 25* | 5 | -1
C=CCNC(=O)C1CC1(c1cccc(C)c1)c1cccc(C)c1 (configuration not stated) | 13 | 1 | 6 | 2 | 0 | 0
Cc1ccc(C(c2cc(Br)ccc2O)N2CCSCC2)cc1 (configuration not stated) | -2 | -4 | 0 | -9 | 3 | 0
COC(=O)C1=C(C)NC(C)=C(C(=O)OC)C1c1ccco1 | 9 | -3 | 6 | -3 | 0 | 19*
CCN1/C(=C/c2ccc3cc(C)cc(C)c3[n+]2CC)Sc2cc(C)ccc21 | -13 | 18* | -11 | 40* | 55* | 21*
O=C1CCC2(CCCCC2)N1 | 7 | 0 | 2 | -10 | -17 | 0
O=C(ONc1ccc(N=NC(=O)c2ccccc2O)cc1)c1ccccc1 | -11 | -4 | -16 | 28* | 20 | 0
COc1ccc2c(c1)OC[C@H]1[C@H]2N2C(=O)c3cc(F)ccc3NC(=O)[C@@]2(C)[C@H]1c1ccccc1 | -30 | -7 | 12 | -24 | 83* | 1
Cc1ccc(S(=O)(=O)Nc2c3ccccc3nc(=O)n2-c2ccccc2)cc1 | -4 | 3 | -7 | 26* | -9 | 1
OC12CCCCC1C(c1ccc3c(c1)OCO3)N(Cc1ccc(F)cc1)CC2 (configuration not stated) | 8 | -3 | 11 | 7 | -5 | 27*
CN(Cc1ccccc1)S(=O)(=O)c1ccc(N2CCCC2=O)cc1 | -1 | 1 | 1 | 23 | 4 | 16*
COc1cccc2sc3ccc(C#CC4(O)CCCCC4)cc3c(=O)c12 | -13 | -7 | 7 | -16 | 41* | 5
